# Data published in the supplement of paper PMC10849652.
# The full data set covers some 8,800 targets. This sample favours those with a hit. About 0.5% of all pairs of compound and target were hits. A number with no mark means an inactive call.
# Assays:
# Assay in all cases: log2 fold change, soluble protein after heating vs DMSO (PISA); higher = thermal stabilisation; K562 lysate, 10 uM; active = over 0.2 and 3.5 SD of the protein, either way, in both replicates (recomputed)
# [1] = compound: Cc1cn(-c2cc(NC(=O)c3ccc(C)c(Nc4nccc(-c5cccnc5)n4)c3)cc(C(F)(F)F)c2)cn1 [nilotinib]
# In short: (§1)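 Soluble protein was defined as the supernatant remaining after 21,000xg for 90 min, following pooling of heated aliquots and adjustment to 0.5% NP-40 at 4°C. Before that, crude K562 extract at 1 mg/mL protein in PBS pH 7.4 with 1 mM MgCl2 was treated with 10 μM compound for 30 min and heated for 3 min across 48°C-58°C. Quantification used TMTpro 16plex LC-MS/MS with channel sums equalised, and values are log-two fold changes in thermal stability relative to solvent controls from duplicates.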
# [2] = compound: Cc1nc(Nc2n[nH]c3c2CN(C(=O)N[C@H](CN(C)C)c2ccccc2)C3(C)C)c2sccc2n1
# In short: as §1
# [3] = compound: Cc1nc(Nc2ncc(C(=O)Nc3c(C)cccc3Cl)s2)cc(N2CCN(CCO)CC2)n1 [dasatinib]
# In short: as §1
# [4] = compound: Cc1ncc(-c2ccnc(Nc3ccc(S(C)(=O)=O)cc3)n2)n1C(C)C
# In short: as §1
# [5] = compound: Cn1cc(-c2ccc3c(c2)CCN3C(=O)Cc2cccc(C(F)(F)F)c2)c2c(N)ncnc21
# In short: as §1
# [6] = compound: Cn1cc(CNCC2CCN(c3ncc(C(=O)NO)cn3)CC2)c2ccccc21 [quisinostat]
# In short: as §1
# [7] = compound: Cn1cncc1[C@@](N)(c1ccc(Cl)cc1)c1ccc2c(c1)c(-c1cccc(Cl)c1)cc(=O)n2C [tipifarnib]
# In short: as §1
# [8] = compound: NC(=O)Nc1cc(-c2cccc(F)c2)sc1C(=O)N[C@H]1CCCNC1
# In short: as §1
# [9] = compound: NC(=O)c1cnc(N[C@@H]2CCCC[C@@H]2N)nc1Nc1cccc(-n2nccn2)c1
# In short: as §1
# [10] = compound: NC1(c2ccc(-c3nc4ccn5c(=O)[nH]nc5c4cc3-c3ccccc3)cc2)CCC1
# In short: as §1
# Sequence of UniProt Q9BTA9 (Q9BTA9 whole entry, looked up): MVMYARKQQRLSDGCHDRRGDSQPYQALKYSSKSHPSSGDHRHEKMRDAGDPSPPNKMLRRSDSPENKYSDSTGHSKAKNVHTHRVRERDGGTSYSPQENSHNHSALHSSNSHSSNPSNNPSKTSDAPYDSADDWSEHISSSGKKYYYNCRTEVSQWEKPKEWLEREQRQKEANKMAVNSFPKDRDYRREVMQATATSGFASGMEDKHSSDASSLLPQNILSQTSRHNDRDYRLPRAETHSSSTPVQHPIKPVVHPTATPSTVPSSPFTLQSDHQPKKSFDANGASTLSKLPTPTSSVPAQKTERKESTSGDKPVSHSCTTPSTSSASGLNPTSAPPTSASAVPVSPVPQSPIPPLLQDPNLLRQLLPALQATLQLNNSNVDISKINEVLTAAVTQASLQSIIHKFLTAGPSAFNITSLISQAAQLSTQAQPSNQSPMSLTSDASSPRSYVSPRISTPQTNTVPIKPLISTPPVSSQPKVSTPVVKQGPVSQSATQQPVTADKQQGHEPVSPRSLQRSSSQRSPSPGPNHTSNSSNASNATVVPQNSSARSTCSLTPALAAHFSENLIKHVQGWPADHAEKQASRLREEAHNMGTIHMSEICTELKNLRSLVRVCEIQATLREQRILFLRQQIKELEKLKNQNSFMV
# Sequence of UniProt O00258 (O00258 whole entry, looked up): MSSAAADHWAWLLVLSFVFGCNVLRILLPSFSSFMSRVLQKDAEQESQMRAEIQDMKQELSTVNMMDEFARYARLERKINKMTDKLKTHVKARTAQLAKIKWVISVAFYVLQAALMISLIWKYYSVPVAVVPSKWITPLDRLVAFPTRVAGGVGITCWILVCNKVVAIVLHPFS
# Sequence of UniProt Q9NNW5 (Q9NNW5 whole entry, looked up): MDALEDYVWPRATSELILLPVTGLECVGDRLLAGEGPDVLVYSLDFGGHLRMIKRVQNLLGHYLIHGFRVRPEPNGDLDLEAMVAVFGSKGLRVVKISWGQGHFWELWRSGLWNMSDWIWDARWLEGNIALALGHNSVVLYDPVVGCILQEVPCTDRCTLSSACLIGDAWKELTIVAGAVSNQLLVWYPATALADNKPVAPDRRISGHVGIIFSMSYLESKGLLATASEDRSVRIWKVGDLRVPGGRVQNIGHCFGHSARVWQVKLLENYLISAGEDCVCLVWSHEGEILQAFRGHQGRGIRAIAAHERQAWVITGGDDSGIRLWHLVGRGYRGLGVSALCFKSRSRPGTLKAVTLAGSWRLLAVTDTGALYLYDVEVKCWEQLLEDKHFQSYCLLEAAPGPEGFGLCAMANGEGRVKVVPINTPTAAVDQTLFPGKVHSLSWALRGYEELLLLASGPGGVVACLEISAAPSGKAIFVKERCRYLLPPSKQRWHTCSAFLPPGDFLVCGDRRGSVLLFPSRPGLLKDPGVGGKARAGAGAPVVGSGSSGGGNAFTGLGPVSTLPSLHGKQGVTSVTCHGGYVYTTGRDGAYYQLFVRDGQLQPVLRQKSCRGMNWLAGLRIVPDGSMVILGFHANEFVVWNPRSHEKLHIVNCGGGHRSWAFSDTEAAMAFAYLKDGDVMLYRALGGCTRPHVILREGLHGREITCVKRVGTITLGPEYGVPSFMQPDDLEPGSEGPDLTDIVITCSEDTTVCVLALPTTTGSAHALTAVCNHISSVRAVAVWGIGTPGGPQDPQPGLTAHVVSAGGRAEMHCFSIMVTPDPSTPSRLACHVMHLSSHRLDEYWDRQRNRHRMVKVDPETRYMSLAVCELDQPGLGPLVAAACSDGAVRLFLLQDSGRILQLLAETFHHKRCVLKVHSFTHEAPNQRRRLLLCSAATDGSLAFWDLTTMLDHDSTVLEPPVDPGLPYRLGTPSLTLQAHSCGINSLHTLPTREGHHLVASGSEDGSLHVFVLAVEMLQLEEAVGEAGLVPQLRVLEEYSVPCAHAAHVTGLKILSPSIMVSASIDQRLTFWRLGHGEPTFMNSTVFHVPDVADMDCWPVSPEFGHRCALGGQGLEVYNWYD
# Sequence of UniProt P27348 (P27348 whole entry, looked up): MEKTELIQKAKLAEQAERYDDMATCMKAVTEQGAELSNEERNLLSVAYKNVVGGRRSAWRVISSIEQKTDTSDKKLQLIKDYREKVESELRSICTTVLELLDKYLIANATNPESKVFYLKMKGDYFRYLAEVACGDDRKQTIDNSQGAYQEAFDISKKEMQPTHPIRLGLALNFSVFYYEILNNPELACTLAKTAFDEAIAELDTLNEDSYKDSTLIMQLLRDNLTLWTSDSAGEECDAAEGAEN
# Sequence of UniProt Q96TA2 (Q96TA2 whole entry, looked up): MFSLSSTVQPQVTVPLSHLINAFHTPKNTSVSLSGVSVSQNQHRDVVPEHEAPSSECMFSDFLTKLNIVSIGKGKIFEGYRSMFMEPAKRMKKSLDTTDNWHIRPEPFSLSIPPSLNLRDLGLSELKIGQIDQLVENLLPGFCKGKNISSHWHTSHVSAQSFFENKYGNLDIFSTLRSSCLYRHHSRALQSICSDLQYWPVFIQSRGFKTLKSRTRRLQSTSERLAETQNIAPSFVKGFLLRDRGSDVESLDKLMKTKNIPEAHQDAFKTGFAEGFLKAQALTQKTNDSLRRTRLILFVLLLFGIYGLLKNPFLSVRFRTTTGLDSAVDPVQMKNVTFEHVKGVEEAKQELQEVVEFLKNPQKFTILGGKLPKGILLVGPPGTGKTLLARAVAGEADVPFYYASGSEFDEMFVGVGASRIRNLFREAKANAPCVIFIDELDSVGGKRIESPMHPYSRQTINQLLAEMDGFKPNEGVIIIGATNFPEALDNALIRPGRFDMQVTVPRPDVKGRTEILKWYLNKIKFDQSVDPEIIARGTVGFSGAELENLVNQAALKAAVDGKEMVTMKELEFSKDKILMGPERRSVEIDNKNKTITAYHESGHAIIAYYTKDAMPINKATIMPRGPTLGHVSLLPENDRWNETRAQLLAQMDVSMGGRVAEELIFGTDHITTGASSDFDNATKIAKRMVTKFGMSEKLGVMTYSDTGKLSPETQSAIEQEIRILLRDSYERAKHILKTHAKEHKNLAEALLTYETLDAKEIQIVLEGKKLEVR
# Sequence of UniProt Q9Y5T5 (Q9Y5T5 whole entry, looked up): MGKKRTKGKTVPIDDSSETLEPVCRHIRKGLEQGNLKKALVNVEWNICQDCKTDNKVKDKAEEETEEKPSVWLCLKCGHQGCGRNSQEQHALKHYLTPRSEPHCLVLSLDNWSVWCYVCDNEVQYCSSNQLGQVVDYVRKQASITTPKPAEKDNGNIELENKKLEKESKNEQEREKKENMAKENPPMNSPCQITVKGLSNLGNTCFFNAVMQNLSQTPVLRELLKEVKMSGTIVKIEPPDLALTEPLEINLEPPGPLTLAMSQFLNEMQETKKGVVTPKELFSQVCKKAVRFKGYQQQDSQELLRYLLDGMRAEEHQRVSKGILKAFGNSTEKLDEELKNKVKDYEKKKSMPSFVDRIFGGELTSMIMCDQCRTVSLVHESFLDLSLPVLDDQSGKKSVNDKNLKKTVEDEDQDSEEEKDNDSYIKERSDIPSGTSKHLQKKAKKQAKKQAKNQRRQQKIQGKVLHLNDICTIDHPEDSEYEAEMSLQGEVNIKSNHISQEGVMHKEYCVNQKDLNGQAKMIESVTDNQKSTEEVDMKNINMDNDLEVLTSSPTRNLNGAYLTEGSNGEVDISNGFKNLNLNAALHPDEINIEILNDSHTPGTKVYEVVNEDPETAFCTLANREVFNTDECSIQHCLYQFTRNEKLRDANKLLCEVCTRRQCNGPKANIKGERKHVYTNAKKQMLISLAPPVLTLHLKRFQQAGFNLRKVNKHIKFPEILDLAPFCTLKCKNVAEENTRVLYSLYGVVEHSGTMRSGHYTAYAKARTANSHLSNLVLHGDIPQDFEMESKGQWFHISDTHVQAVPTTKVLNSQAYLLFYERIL
# Sequence of UniProt Q9NQW7 (Q9NQW7 whole entry, looked up): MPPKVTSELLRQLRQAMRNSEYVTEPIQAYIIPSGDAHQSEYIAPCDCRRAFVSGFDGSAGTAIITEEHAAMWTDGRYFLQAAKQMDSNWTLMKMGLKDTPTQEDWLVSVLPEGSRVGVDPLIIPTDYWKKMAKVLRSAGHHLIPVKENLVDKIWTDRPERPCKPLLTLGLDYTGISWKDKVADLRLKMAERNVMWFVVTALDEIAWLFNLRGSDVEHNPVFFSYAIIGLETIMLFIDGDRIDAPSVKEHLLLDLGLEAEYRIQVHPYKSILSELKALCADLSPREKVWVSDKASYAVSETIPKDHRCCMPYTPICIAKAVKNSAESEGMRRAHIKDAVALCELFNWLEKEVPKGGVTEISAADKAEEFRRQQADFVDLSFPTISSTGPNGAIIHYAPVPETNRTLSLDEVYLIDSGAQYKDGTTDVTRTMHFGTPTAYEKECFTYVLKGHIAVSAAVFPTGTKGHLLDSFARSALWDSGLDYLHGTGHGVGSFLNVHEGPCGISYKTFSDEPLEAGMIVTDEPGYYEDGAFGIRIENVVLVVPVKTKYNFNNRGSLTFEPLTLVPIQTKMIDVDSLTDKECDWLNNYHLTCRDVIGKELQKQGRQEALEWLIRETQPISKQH
# Sequence of UniProt P30291 (P30291 whole entry, looked up): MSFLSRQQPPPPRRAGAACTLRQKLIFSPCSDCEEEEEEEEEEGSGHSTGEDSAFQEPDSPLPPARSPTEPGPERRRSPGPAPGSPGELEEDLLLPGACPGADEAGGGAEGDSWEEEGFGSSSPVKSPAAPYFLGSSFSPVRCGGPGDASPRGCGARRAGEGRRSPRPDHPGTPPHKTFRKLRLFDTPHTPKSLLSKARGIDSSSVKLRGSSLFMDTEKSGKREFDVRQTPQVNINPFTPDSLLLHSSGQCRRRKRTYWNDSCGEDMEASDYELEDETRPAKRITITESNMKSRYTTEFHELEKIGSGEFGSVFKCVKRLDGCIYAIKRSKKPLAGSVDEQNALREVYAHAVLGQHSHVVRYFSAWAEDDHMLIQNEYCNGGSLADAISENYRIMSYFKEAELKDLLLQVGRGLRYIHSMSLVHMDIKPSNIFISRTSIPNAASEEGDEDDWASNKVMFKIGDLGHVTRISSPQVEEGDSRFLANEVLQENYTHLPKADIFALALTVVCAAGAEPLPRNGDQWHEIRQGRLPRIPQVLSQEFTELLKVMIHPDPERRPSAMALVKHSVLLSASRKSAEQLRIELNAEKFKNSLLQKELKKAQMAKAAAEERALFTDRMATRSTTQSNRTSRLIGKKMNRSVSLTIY
Target,log2 fold change [1],log2 fold change [2],log2 fold change [3],log2 fold change [4],log2 fold change [5],log2 fold change [6],log2 fold change [7],log2 fold change [8],log2 fold change [9],log2 fold change [10]
VANGL1 (UniProt Q8TAA9),-0.086,-0.067,-0.019,0.079,-0.036,0.014,0.042,0.009,0.121,0.034
WIPI1 (UniProt Q5MNZ9),0.011,-0.198,0.06,0.314 (active),-0.028,0.013,0.003,-0.011,0.009,0.011
VPS41 (UniProt P49754),0.034,0.014,-0.038,0.001,0.057,-0.048,-0.029,0.029,0.001,-0.009
WDR36 (UniProt Q8NI36),0.003,-0.015,0.012,0.002,0.025,-0.014,-0.002,0.03,-0.004,-0.01
ZBTB33 (UniProt Q86T24),-0.009,0.084,-0.06,-0.052,0.029,-0.08,-0.083,0.133,0,-0.035
USP34 (UniProt Q70CQ2),-0.018,-0.002,-0.042,-0.018,0.023,-0.041,0.021,0.074,0.018,0
ZNF451 (UniProt Q9Y4E5),0.016,0.013,-0.028,-0.033,0.02,-0.044,-0.049,0.022,0.044,-0.038
WRB (UniProt O00258),0.06,-0.017,-0.014,0.183,0.082,0.015,-0.044,-0.005,0.071,0.024
ZMYM2 (UniProt Q9UBW7),-0.04,0.001,-0.023,-0.007,0.035,-0.082,0.08,0.056,0.099,-0.033
WIPI2 (UniProt Q9Y4P8),0.032,0.043,0.007,-0.018,-0.004,-0.054,0.011,0.053,-0.005,0.021
WRNIP1 (UniProt Q96S55),-0.008,0.002,-0.018,-0.05,0.066,-0.035,-0.02,0.053,-0.008,-0.001
ZMYND8 isoform 19 (UniProt Q9ULU4),-0.011,-0.056,-0.019,0.022,0.036,-0.073,-0.025,-0.004,0.009,0.043
USP16 (UniProt Q9Y5T5),0.016,0.005,0.053,0.014,0.041,-0.014,0.016,0.011,0.023,0.012
WAC (UniProt Q9BTA9),-0.012,-0.001,-0.038,-0.019,0.002,-0.029,0,0.019,-0.01,0.004
YDJC (UniProt A8MPS7),-0.027,0.045,-0.1,-0.044,-0.02,-0.03,-0.045,-0.001,0.021,0.074
XPNPEP1 isoform 3 (UniProt Q9NQW7),0.022,0.016,-0.049,-0.004,0.014,0.024,0.011,0.007,-0.005,-0.023
USP8 (UniProt P40818),-0.014,-0.007,0.005,0.042,0.024,-0.015,-0.01,0.016,-0.016,0.026
UTP3 (UniProt Q9NQZ2),-0.106,0.008,-0.048,-0.054,-0.023,0.014,0.051,0.065,0.002,0
VPS16 (UniProt Q9H269),0,0.011,-0.013,0.014,0.021,-0.095,-0.012,0.022,0.004,0.009
YME1L1 (UniProt Q96TA2),0.011,-0.06,0,0.026,-0.044,-0.045,-0.019,0.016,0.06,-0.059
VPS4A (UniProt Q9UN37),-0.011,0.008,-0.075,0.002,0.056,-0.027,0.023,0.019,0.004,-0.011
UNC45A (UniProt Q9H3U1),-0.007,0.003,-0.051,0.018,0.016,-0.047,-0.015,0.03,0.016,-0.001
WDR7 (UniProt Q9Y4E6),0.001,-0.018,-0.088,-0.011,0.003,-0.016,-0.032,0.014,0.007,-0.03
WDR6 (UniProt Q9NNW5),-0.017,0.002,-0.018,-0.003,0.026,-0.075,0.036,0.033,0.006,-0.032
YTHDC2 (UniProt Q9H6S0),0.006,-0.001,-0.043,0.03,0.03,-0.046,0.022,0.06,-0.007,-0.054
VPS39 (UniProt Q96JC1),0.03,-0.008,-0.044,0.024,-0.003,-0.046,0.002,0.005,-0.008,-0.003
ZKSCAN8 (UniProt Q15776),0.05,0.015,-0.096,-0.03,0.026,-0.134,0.101,0.005,-0.029,-0.064
YWHAQ (UniProt P27348),-0.008,-0.005,0.04,0.037,0.011,0.095,0.019,-0.023,-0.035,0.014
ZNF845 (UniProt Q96IR2),0,0.087,-0.038,-0.053,0.021,-0.033,-0.006,0.122,0.016,0.163
WEE1 (UniProt P30291),-0.002,0.001,0.397 (active),-0.033,-0.002,-0.069,-0.007,0.223,-0.106,-0.044
